Measurements as given in PubChem BioAssay AID1851 (National Center for Advancing Translational Sciences (NCATS), 2009).
Values joined by “and” are separate entries in the source; they are usually repeats but may differ in a detail not shown here. Equal values may be shown once. In all, about 16,000 compounds went through this assay and about 2,600 (16%) were called active. Inconclusive results (about 20%) are left out. The call rests on the fitted dose curve; in most records, active means well fitted curve in the direction sought with a large enough effect; inconclusive means small, poorly fitted or top-dose-only effect, or effect the other way; inactive means no such curve, though single readings can be large or run the other way. A selection follows. Some compounds were tested as several samples or in several runs, with calls that do not always agree.

The molecules below were run against Cytochrome P450 2D6 (Homo sapiens) (UniProt P10635) (assay: Cytochrome panel assay with activity outcomes). Conditions: recombinant CYP, pro-luciferin dealkylation, luminescence, p450-cyp2d6; series mostly up to 57.1 µM.
On the % scale 0 is the no-effect control and ±100 the full control effect.

Sequence of Cytochrome P450 2D6 (Homo sapiens) (P10635 whole entry, looked up): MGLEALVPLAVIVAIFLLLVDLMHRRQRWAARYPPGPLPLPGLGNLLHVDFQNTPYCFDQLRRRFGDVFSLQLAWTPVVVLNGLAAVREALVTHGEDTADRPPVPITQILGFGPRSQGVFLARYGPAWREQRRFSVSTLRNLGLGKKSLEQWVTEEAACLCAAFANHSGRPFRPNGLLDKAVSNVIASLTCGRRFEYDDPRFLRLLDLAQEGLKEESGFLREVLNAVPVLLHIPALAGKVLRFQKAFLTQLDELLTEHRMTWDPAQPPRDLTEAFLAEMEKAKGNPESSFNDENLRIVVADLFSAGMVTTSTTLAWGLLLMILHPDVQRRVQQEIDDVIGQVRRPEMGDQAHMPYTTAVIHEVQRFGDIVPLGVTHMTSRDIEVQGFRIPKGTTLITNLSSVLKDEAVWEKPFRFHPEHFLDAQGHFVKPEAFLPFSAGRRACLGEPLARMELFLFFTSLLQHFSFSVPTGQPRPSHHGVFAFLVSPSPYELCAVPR

SMILES | AC50 | activity, negative = inhibition
Cc1c(C)c2c(C)[nH]nc2oc1=O | inactive | 
CN(C)C(=O)c1ccc(-c2cc(N(C)Cc3ccco3)ncn2)cc1 | inactive | 
Cc1cc(NC(=O)COC(=O)c2ccc(NS(=O)(=O)c3ccc(C)c(C)c3)cc2)no1 | inactive | 
Cc1ccc(-n2c(O)c(/C=N/n3cnnc3)c3ccccc3c2=O)cc1 | inactive | 
C/C(=N\OC(=O)c1ccc(F)cc1)c1nccs1 | 12.6 µM (active) | 
Cn1cc(/C=N/n2cnc3sc4c(c3c2=O)CCCC4)c2ccccc21 | inactive | 
O=[N+]([O-])c1ccc([C@@H](Nc2ccccc2)c2ccc3cccnc3c2O)cc1 |  | -2.01% [at 11.4 µM] (inactive)
CC(C)=CCc1c(C)nc2ccccc2c1C(=O)O | inactive | 
CCOC(=O)N1CCN(CC(=O)c2ccc3c(c2)CCN3)CC1 | inactive | 
CC(=O)N1CCC2(CCN(Cc3ccncc3)CC2)CC1 | inactive | 
O=C1C(=O)c2ccccc2C(O)=C1C1CCC(c2ccc(Cl)cc2)CC1 (stereo unspecified) | inactive | 
COc1cccc(Nc2ncc3nc(CCc4ccccc4)c(=O)n(Cc4cccs4)c3n2)c1 | inactive | 
CN(C)c1nc(-c2cccnc2)nc2ccccc12 | 15.8 µM (active) | 
COc1ccc2c(c1)c(CC(=O)OCC(=O)O)c(C)n2C(=O)c1ccc(Cl)cc1 | inactive | 
Cc1ccccc1-c1ccc2ncnc(N3CCNCC3)c2c1 | inactive | 
C=CCNCCOCCOc1ccc(C)cc1[N+](=O)[O-] | 3.16 µM (active) | 
COc1ccccc1C(=O)N1CCN(c2ccccn2)CC1 | inactive | 
CC1(C)CC(O)CC(C)(C)N1CC(O)COCCOc1ccc(Br)cc1 (stereo unspecified) | 14.1 µM (active) | 
Clc1ccc2oc(-c3cccnc3)nc2c1 | inactive | 
COc1ccc(NC(=O)N2CCCC3(CCN(C(=O)c4cnccn4)CC3)C2)cc1 | inactive | 
COc1ccc([N+](=O)[O-])cc1NC(=O)CC(C)c1ccccc1 (stereo unspecified) | 11.2 µM (active) | 

SMILES | AC50 | activity, negative = inhibition
COC(=O)[C@H](CCSC)NC(=O)NCc1ccccc1F | inactive | 
CC(=O)OC[C@@H]1O[C@@H](O/N=C2/C[C@@H](O)[C@@H](O)[C@@H]3[C@@H]4C(=O)N(Cc5ccc6c(c5)OCO6)C(=O)[C@H]4CC[C@@H]23)[C@H](OC(C)=O)[C@H](OC(C)=O)[C@@H]1OC(C)=O |  | -5.23% [at 11.4 µM] (inactive)
COC(=O)c1[nH]c2cc(OC)ccc2c1NC(=O)CCN1CCSCC1 | inactive | 
CC(=O)OC[C@@H]1O[C@H](C/C=N\O[C@@H](C)c2cn([C@H](CO)Cc3ccccc3)nn2)C=C[C@@H]1OC(C)=O |  | 6.63% [at 11.4 µM] (inactive) and -11.6% [at 11.4 µM] (inactive)
CC1CN(C(=O)COc2ncnc3ccccc23)CC(C)O1 (stereo unspecified) | inactive | 
Cc1cc2c(cc1S(N)(=O)=O)S(=O)(=O)CCC2 | inactive | 
CCOC(=O)c1c(O)[nH]c(=O)c(CC)c1C |  | -17.9% [at 11.4 µM] (inactive)
C1CCc2c(nc3nnnn3c2NC2CCCC2)C1 | inactive | 
C[C@@H]1CCC[C@H](C)N1 |  | 0.216% [at 25.6 µM] (inactive)
O=C(NC(=S)NNC(=O)c1cccs1)c1ccco1 | inactive | 
N#CC1=C(N)OC2=C(CC/C2=C\c2ccccc2)C1c1ccccc1 (stereo unspecified) | inactive | 
COc1ccc(CNc2ccnc(-c3ccccc3CN(C)C)n2)c(OC)c1 | 1 µM (active) | 
COc1ccc(NC(=O)c2ccc(C)cc2Cl)c([N+](=O)[O-])c1 | 0.891 µM (active) | 
O=C1CC(c2ccc(F)cc2)Cc2nc(NCC3CCCO3)ncc21 (stereo unspecified) | inactive | 
CNCCc1ccccn1 | inactive | 
O=C1C=C(Nc2ccc(Cl)cc2)CC(c2ccc(Cl)cc2)C1 (stereo unspecified) | 8.91 µM (active) | 
CN(C)c1ncc2nc(-c3cc(F)cc(F)c3)c(=O)n(Cc3cccs3)c2n1 | inactive | 
O=C(O)CCC(O)=C1S(=O)(=O)OCCOS1(=O)=O |  | -8.4% [at 11.4 µM] (inactive)
COc1cccc(Cn2c(=O)cnc3cnc(N(C)C)nc32)c1 | inactive | 
Cc1cc(NC(=O)CSc2nc3ccccc3c(=O)n2CCCC(=O)NCc2ccco2)n[nH]1 | 15.8 µM (active) | 
CC(C)C(=O)NCCc1nc2ccccc2n1CCCOc1ccc(Cl)cc1 | 3.16 µM (active) | 

SMILES | AC50 | activity, negative = inhibition
O=c1c2ccccc2c(-c2ccc(Br)cc2)nn1Cc1ccccc1 | inactive | 
O=C(CCNS(=O)(=O)c1cccs1)N1CCc2ccccc2C1 | 12.6 µM (active) | 
O=C(Cc1ccc(Cl)cc1)NNC(=O)Nc1cccc2ccccc12 | inactive | 
Nc1nc(SCc2ccccc2Cl)cc(C(=O)O)n1 |  | 4.28% [at 11.4 µM] (inactive)
N#C/C(=N\O)c1nc(-c2ccccc2)cs1 | inactive | 
CCOC(=O)C1=C[C@@]2(CC)CCCN3CCc4c(n1c1ccccc41)[C@H]32 | 6.31 µM (active) and inactive | 
Cc1ccc(C(=O)COC(=O)c2ccc3c(c2)C(=O)N(c2cccc4ncccc24)C3=O)cc1C | inactive | 
CC(C)c1ccc2c(c1)C(c1ccc(N3CCOCC3)cc1)=NNC(c1cccs1)=N2 | 7.08 µM (active) | 
Cc1c(Nc2cc(N3CCCC(C)C3)c3nonc3c2[N+](=O)[O-])c(=O)n(-c2ccccc2)n1C (stereo unspecified) | inactive | 
C=CCSC1=Nc2sccc2C2=NC(=O)CN12 | inactive | 
Cc1cc(C=C(C#N)C#N)c(C)n1-c1ccccc1 | inactive | 
COc1cc(/C=C(\C#N)C(N)=O)cc(CSc2nc3ccccc3s2)c1O | 0.0251 µM (active) | 
CN1CCN(Cc2nc3cccc4c3c([n+]2[O-])-c2ccccc2-4)CC1 |  | -3.37% [at 11.4 µM] (inactive)
Cn1cccc1C(=O)N1CCC2(CC1)CN(C(=O)Nc1ccccc1)C2 | inactive | 
O=C(Nc1cccc(C(F)(F)F)c1)N(Cc1ccc(Cl)cc1)CC(O)C(F)(F)F (stereo unspecified) | 15.8 µM (active) | 
CCN(CC)S(=O)(=O)c1cc(C(=O)Nc2ccccc2C(=O)O)ccc1OC | inactive | 
C[N+](C)(C)CCOC(N)=O | inactive | 
COc1ccc(C(=O)N2CCC3(CCCN(C)C3)CC2)cc1 | inactive | 
COc1ccc(C(=O)N2CCC3(CCCN(CC(C)C)C3)CC2)cc1 | inactive | 
